Assay results taken from PubChem BioAssay (NCATS).
Inconclusive results are not listed. Activity calls are given as the source filed them. Unless noted, the call rests on the fitted dose curve; in most records, active means well fitted curve in the direction sought with a large enough effect; inconclusive means small, poorly fitted or top-dose-only effect, or another doubt; inactive means no such curve, though single readings can be large; an effect the other way counts as inactive or inconclusive.

Tests used:
[1] = Cell Viability - BJ (AID 421; calls by dose curve;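 further: potency means the concentration at half of the fitted maximal effect; cells exposed to compound for 40 hours at 37 °C before readout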); conditions: BJ fibroblast viability, qHTS
Summary of the method: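 Cytotoxicity as drop in intracellular ATP (CellTiter-Glo, 20 min RT) after 40 hr compound exposure of BJ fibroblasts at 37 °C. Titrations scaled between DMSO and 100 uM tamoxifen, Hill-fitted for AC50.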

[2] = Cell Viability - Jurkat (AID 426;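 active means dose-dependent loss of cell ATP signal giving a full or clear fitted curve, ranked by lower potency value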;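 further: potency means the concentration at half of the fitted maximal effect; cells exposed to compound for 40 hours at 37 °C before ATP read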); conditions: qHTS
Summary of the method: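 Cells of the human T-cell leukemia line Jurkat (E6-1) are seeded at 5000 per well, treated with compound across a concentration range for 40 hours at 37 °C, then lysed with CellTiter-Glo; luminescence reports ATP.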

[3] = Cell Viability - Hek293 (AID 427;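 active means compounds whose dose-response curve shows a full or clear partial loss of cell viability, called from curve shape rather than a numeric limit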;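 further: potency means the concentration at half of the fitted maximal effect; cells exposed to compound for 40 hours at 37 °C before reading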); conditions: qHTS
Summary of the method: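 Luminescent ATP content (CellTiter-Glo, 20 min at room temperature) was measured after a 40 hr, 37 °C compound exposure of HEK293 cells. AC50 values came from Hill-equation fits of qHTS concentration-response data normalized to DMSO and 100 uM tamoxifen.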

[4] = Cell Viability - HepG2 (AID 433; calls by dose curve;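 further: potency means the concentration at half of the fitted maximal effect; potency for ATP loss meaning cytotoxicity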); conditions: qHTS
Summary of the method: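 HepG2 hepatocellular carcinoma cells (1500/well) were treated with compounds for 40 h at 37 °C in complete medium; intracellular ATP was read by CellTiter-Glo luminescence. Data were normalized to DMSO and 100 uM tamoxifen, and AC50 came from Hill fits.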

[5] = Cell Viability - MRC5 (AID 434; calls by dose curve;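 further: potency means the concentration at half of the fitted maximal effect; potency reflects cytotoxicity seen as loss of intracellular ATP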); conditions: MRC5 lung fibroblast viability, qHTS
Summary of the method: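 ATP luminescence read-out (CellTiter-Glo, 20 min RT) after 40 hr, 37 °C compound exposure of 1500 MRC5 cells/well. Data normalized to DMSO (basal) and 100 uM tamoxifen (100% inhibition); AC50 from standard Hill equation.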

[6] = biological target: Mitogen-activated protein kinase 10 (Mus musculus) (UniProt Q61831); assay: JNK3 AlphaScreen Assay (AID 530; active means well fitted curve in either direction with a large enough effect, not every such curve was filed as active;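 further: kinase came from lysate of stimulated human HepG2 cells; signal reports phosphorylation of biotinylated GST-cJun 1-79 at Ser73 with 10 µM ATP; on the % scale 0 is the no-effect control and ±100 the full control effect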)
Summary of the method: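 Activity was read by AlphaScreen after JNK3-containing HepG2 lysate (cytokine pre-activated) phosphorylated biotinylated GST-cJun with 10 uM ATP at room temperature. Phospho-Ser73 cJun antibody with Protein-A acceptor beads provided detection.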

[7] = Cell Viability - N2a (AID 540); conditions: N2a mouse neuroblastoma cell viability; at 92.2 µM (top of the series);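 further: plate controls were DMSO alone for no effect and tamoxifen control for full effect; nearly all actives have a fitted effect of over 45% in size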
Summary of the method: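 Cytotoxicity was scored as loss of cellular ATP in N2a cells, a mouse neuroblastoma line. Compounds are applied in a qHTS concentration series for 40 hr at 37 °C.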

[8] = Cell Viability - NIH 3T3 (AID 541); conditions: NIH 3T3 cell viability, qHTS; at 92.2 µM (top of the series);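 further: plate controls were DMSO alone for no effect and tamoxifen positive control for full effect; nearly all actives have a fitted effect of over 25% in size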
Summary of the method: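 Cells seeded at 1000/well, rested 5 hr at 37 °C, then dosed and incubated 40 hr at 37 °C. CellTiter-Glo added, 20 min room temperature, luminescence read. AC50 by Hill fit.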

[9] = Cell Viability - H-4-II-E (AID 543); further: on the % scale 0 is the no-effect control and ±100 the full control effect; nearly all actives have a fitted effect of over 35% in size
Summary of the method: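 Cells seeded at 1500 per well and rested 5 hr; compounds added; 40 hr incubation at 37 °C; CellTiter-Glo added, 20 min at room temperature; luminescence read. Hill-equation fits gave AC50.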

[10] = Cell Viability - SH-SY5Y (AID 544);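 further: 0% = DMSO alone and -100% = 100 µM tamoxifen; nearly all actives have a fitted effect of over 55% in size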
Summary of the method: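 Cells were plated at 1500 per well and allowed 5 hr at 37 °C. Compounds were added across a concentration range and incubated 40 hr at 37 °C. CellTiter-Glo was added for 20 min at room temperature before luminescence reading.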

[11] = Cell Viability - Renal Proximal Tubule (AID 545);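 further: 0% = DMSO only and -100% = 100 µM tamoxifen; nearly all actives have a fitted effect of over 40% in size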
Summary of the method: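 Primary rat renal proximal tubule cells (1000/well) were treated with compounds for 40 hr at 37 °C in complete medium. Intracellular ATP was measured by CellTiter-Glo luminescence, and AC50 values came from Hill-equation fits of concentration-response data.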

[12] = Cell Viability - Mesenchymal (AID 546);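 further: cells exposed to compound for 40 hours before reading; 0% = DMSO only and -100% = 100 µM tamoxifen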
Summary of the method: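 Human renal mesenchymal cells (glomerulus-derived), 1000 cells/well, 5 hr 37 °C pre-incubation; compound 40 hr, 37 °C; CellTiter-Glo, 20 min RT; luminescence; AC50 via Hill equation.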

[13] = Cellular Toxicity (caspase-3) HepG2 (AID 654);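 further: cells exposed to compound for 16 hours before reading; 0% = DMSO alone and 100% = caspase signal from 100 µM tamoxifen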
Summary of the method: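 Caspase 3/7 activation in HepG2 is measured as rising luminescence after a 16 hr treatment at 37 °C. Values are scaled between DMSO basal and 100 uM tamoxifen, and AC50 is fitted with the Hill equation.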

[14] = Cellular Toxicity (caspase-3) Jurkat (AID 655);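 further: cells exposed to compound for 16 h at 37 °C before reading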
Summary of the method: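 Jurkat cells (5000/well) in complete medium were treated with compounds for 16 hr at 37 °C, then Caspase-Glo 3/7 luminescence was read after 20 min at room temperature. Data normalized to DMSO (basal) and 100 uM tamoxifen (100%); AC50 from Hill fit.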

[15] = Cellular Toxicity (caspase-3) HUV-EC-C (AID 656);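 further: 0% = DMSO basal and 100% = 100 µM tamoxifen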
Summary of the method: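 HUV-EC-C endothelial cells, 1000/well, were pre-incubated 5 hr at 37°C, then exposed to compounds for 16 hr at 37°C. Caspase-Glo 3/7 luminescence was read after 20 min at room temperature. AC50 came from Hill fits, normalized to DMSO and 100 uM tamoxifen.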

[16] = Cellular Toxicity (caspase-3) SHSY5Y (AID 657)
Summary of the method: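 SH-SY5Y human neuroblastoma cells (1500/well) were treated with compounds for 16 h at 37 °C, then Caspase-Glo 3/7 luminescence was read after 1 h at room temperature. Data normalized to DMSO and 10 uM staurosporine; AC50 from Hill fits.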

[17] = Cellular Toxicity (caspase-3) BJ (AID 658);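 further: 0% = DMSO basal and 100% = 10 µM staurosporine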
Summary of the method: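 qHTS, BJ fibroblasts, 1000 cells/well; 5 hr preincubation, 16 hr compound, 37 °C; Caspase-Glo 3/7 reagent, 1 hr RT; luminescence. DMSO = 0%, 10 uM staurosporine = 100%. Hill-equation AC50.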

[18] = Cellular Toxicity (caspase-3) MRC-5 (AID 659);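 further: 0% = DMSO basal and 100% = 10 µM staurosporine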
Summary of the method: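 MRC-5 fibroblasts, 1500/well; 16 h cpd, 37 °C; Caspase-Glo 3/7, 1 h RT; lumi read. Norm: DMSO = 0%, 10 uM staurosporine = 100%. Hill-fit AC50 from qHTS conc-response.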

[19] = Cellular Toxicity (caspase-3) Mesangial (AID 660);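 further: combined caspase 3 and 7 activity read by Caspase-Glo luminescence; cells exposed to compound for 16 h before the caspase read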
Summary of the method: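 Seed cells derived from normal human renal glomeruli, incubate 5 h, add compounds across concentrations and incubate 16 h at 37 °C. Caspase 3/7 activation is then quantified by luciferase light, with AC50 derived by Hill modeling.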

[20] = Cellular Toxicity (caspase-3) SK-N-SH (AID 661);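 further: 0% = DMSO basal and 100% = 10 µM staurosporine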
Summary of the method: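 Cells were seeded and incubated 5 hr at 37 °C, dosed with compound over a concentration range for 16 hr, then given Caspase-Glo 3/7 reagent for 1 hr at room temperature before luminescence reading.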

[21] = Cellular Toxicity (caspase-3) H-4-II-E (AID 663);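 further: cells exposed to compound for 16 hr before readout; 0% = DMSO basal and 100% = 100 µM tamoxifen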
Summary of the method: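 H-4-II-E rat hepatoma, 1500 cells/well, 5 hr settle at 37 °C; compound 16 hr, 37 °C, complete medium; Caspase-Glo 3/7, 20 min RT; luminescence. DMSO = 0%, 100 uM tamoxifen = 100%; Hill-equation AC50.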

[22] = Cellular Toxicity (caspase-3) Hek293 (AID 664);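 further: cells exposed to compound for 16 h at 37 °C before readout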
Summary of the method: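 qHTS, HEK293 (human embryonic kidney), 16 h cpd exposure in complete medium. Caspase-3/7 activation = luminescence increase; normalized to DMSO/100 uM tamoxifen; Hill-fit AC50.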

[23] = Cellular Toxicity (caspase-3) N2a (AID 665);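 further: compound exposure lasted 16 h at 37 °C before readout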
Summary of the method: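 Caspase-3/7 activation, measured as increased luminescence from aminoluciferin release, is quantified in mouse N2a cells exposed to compounds for 16 h. Values are normalized to DMSO and 10 uM staurosporine, with AC50 derived by Hill modelling.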

[24] = Cellular Toxicity (caspase-3) NIH 3T3 (AID 666);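 further: caspase signal read after 16 h compound exposure; 0% = DMSO basal and 100% = 100 µM tamoxifen stimulation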
Summary of the method: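 Cells were plated at 1000 per well and incubated 5 hr at 37°C, then compound was added for 16 hr. Caspase-Glo 3/7 reagent followed for 20 min at room temperature before luminescence was read.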

[25] = Cellular Toxicity (caspase-3) Renal Proximal Tubule (AID 667);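 further: cells exposed to compound for 16 hours at 37 °C before detection; 0% = DMSO basal and 100% = 10 µM staurosporine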
Summary of the method: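 Primary rat proximal tubule cells, 1000/well, 5 h plating at 37 °C, then compound 16 h at 37 °C. Caspase-Glo 3/7 reagent, 1 h RT, luminescence. Normalized to DMSO (basal) and 10 uM staurosporine (100%); Hill-fit AC50.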

[26] = Cell Viability - LYMP2-001 (AID 921);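 further: 0% = DMSO only and full inhibition = tetraoctylammonium bromide control wells; nearly all actives have a fitted effect of over 70% in size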
Summary of the method: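 Human lymphoblastoid cells (Coriell), 2500 per well, were preincubated 5 hr at 37 C, then exposed to compounds in complete medium for 24 hr at 37 C. Cellular ATP was read by CellTiter-Glo luminescence; AC50 from Hill fits of concentration-response data.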

[27] = MultiTox-Fluor Cytotoxicity Assay - LYMP1-001 - Dead Cells (AID 946)
Summary of the method: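 Cytotoxicity as increased dead-cell protease fluorescence (bis-AAF-R110, 485/520 nm), read 60 min after MultiTox-Fluor reagent. Human lymphoblastoid line exposed 16 h; Hill-fitted AC50, with DMSO as 0% and 15 uM tetraoctylammonium bromide as 100%.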

[28] = MultiTox-Fluor Cytotoxicity Assay - LYMP1-001 - Live Cells (AID 947);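 further: 0% = DMSO only and full inhibition = tetraoctylammonium bromide control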
[29] = Cell Viability - LYMP1-002 - Assay at 16 hr (AID 948);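 further: 0% = DMSO alone and full effect = 92 µM tetraoctylammonium bromide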
Summary of the method: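 Human lymphoblastoid cells (LYMP1-002), 2500/well, were preincubated 5 hr at 37 C, then exposed to compounds for 16 hr at 37 C in complete medium. Cellular ATP was read by CellTiter-Glo luminescence after 30 min at room temperature; AC50 from Hill fits.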

[30] = MultiTox-Fluor Cytotoxicity Assay - LYMP1-002 - Live Cells (AID 955); further: on the % scale 0 is the no-effect control and ±100 the full control effect
Summary of the method: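 Cells were seeded at 2500 per well and incubated 5 hr. Compounds were then added for 16 hr at 37 C, followed by MultiTox-Fluor reagent for 60 min at room temperature and fluorescence reading of viable-cell protease signal.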

[31] = MultiTox-Fluor Cytotoxicity Assay - LYMP1-002 - Dead Cells (AID 960); further: nearly all actives have a fitted effect of over 60% in size
Summary of the method: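 Cells were plated, rested 5 hr, then treated with compound dilution series for 16 hr at 37 C. After adding substrate reagent and 60 min at room temperature, dead-cell protease fluorescence gave concentration-response curves fitted by the Hill equation.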

[32] = MultiTox-Fluor Cytotoxicity Assay - LYMP1-003 - Live Cells (AID 962);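 further: 0% = DMSO only and full loss = 92 µM tetraoctylammonium bromide; cytotoxic hits lower the live-cell protease signal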
Summary of the method: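 Acute cytotoxicity is scored as a drop in live-cell protease activity in human lymphoblastoid LYMP1-003 cells after 16 hr compound exposure at 37 C. AC50 values come from Hill-equation modelling of concentration-response data.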

[33] = Cell Viability - LYMP1-003 - Assay at 24 hr (AID 963);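 further: plate controls were DMSO only for no effect and tetraoctylammonium bromide positive control for full effect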
Summary of the method: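 Cytotoxicity is scored as a concentration-dependent fall in ATP-linked luciferase signal in human lymphoblastoid LYMP1-003 cells treated 24 hr at 37 C in complete culture medium.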

[34] = Cell Viability - LYMP1-003 - Assay at 40 hr (AID 964); further: on the % scale 0 is the no-effect control and ±100 the full control effect; nearly all actives have a fitted effect of over 60% in size
Summary of the method: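 Luminescent ATP signal (CellTiter-Glo) served as the viability read-out after 40 hr compound treatment of human lymphoblastoid LYMP1-003 cells at 37 C. Decreases in ATP were fitted with the Hill equation to give AC50.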

[35] = Cell Viability - LYMP2-003 (AID 965);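 further: cells exposed to compounds for 24 h before reading; 0% = DMSO only and full effect = 92 µM tetraoctylammonium bromide; nearly all actives have a fitted effect of over 50% in size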
Summary of the method: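 Human lymphoblastoid cells (2500/well) were pre-incubated 5 hr at 37 C, then exposed to compounds over a concentration range for 24 hr at 37 C. Intracellular ATP was read by CellTiter-Glo luminescence; AC50 came from Hill-equation fits.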

[36] = Cell Viability - LYMP2-004 (AID 966);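 further: plate controls were DMSO only for no effect and tetraoctylammonium bromide control for full effect; nearly all actives have a fitted effect of over 65% in size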
Summary of the method: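 qHTS cytotoxicity: human lymphoblastoid line, 24 hr compound treatment, 37 C, complete medium. Viability read as cellular ATP via luciferase luminescence; tetraoctylammonium bromide served as positive control.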

[37] = Cell Viability - LYMP2-005 (AID 967);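 further: plate controls were DMSO only for no effect and 92 µM tetraoctylammonium bromide control for full effect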
Summary of the method: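 CellTiter-Glo luminescence (cellular ATP) read-out; LYMP2-005 lymphoblastoid cells, 2500/well, 5 h pre-incubation, then 24 h compound exposure at 37 C in complete medium. Tetraoctylammonium bromide positive control; AC50 by standard Hill fit.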

[38] = Cell Viability - LYMP2-009 (AID 968)
[39] = Cell Viability - LYMP2-011 (AID 969)
Summary of the method: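 In this qHTS cytotoxicity format, compounds are tested across concentrations on human lymphoblastoid cells in complete medium for 24 hours at 37 C. Viability is taken as cellular ATP measured by luciferase luminescence.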

[40] = Cell Viability - LYMP2-013 (AID 970)
Summary of the method: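 Cytotoxicity is scored as a concentration-dependent drop in intracellular ATP in human lymphoblastoid cells after 24 hr compound exposure at 37 C. ATP is quantified by luciferase luminescence, and AC50 values come from Hill-equation modeling.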

[41] = Cell Viability - LYMP2-015 (AID 971)
Summary of the method: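 Cells are seeded at 2500 per well and incubated 5 hr at 37 C. Compounds are added across a concentration series for 24 hr at 37 C. CellTiter-Glo is added, and luminescence is read after 30 min at room temperature.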

[42] = Cell Viability - LYMP2-017 (AID 972)
Summary of the method: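 Cytotoxicity is scored as a concentration-dependent drop in cellular ATP in a human lymphoblastoid line after 24 hr treatment at 37 C. Values are AC50s from Hill-equation modelling.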

[43] = Cell Viability - LYMP2-021 (AID 974)
Summary of the method: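 Loss of cellular ATP, measured with a luciferase-based CellTiter-Glo readout, serves as the toxicity signal in human lymphoblastoid cells treated for 24 hours at 37 C. Potency is reported as AC50 from a standard Hill model.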

[44] = Cell Viability - LYMP2-023 (AID 975)
Summary of the method: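 Steps: seed 2500 human lymphoblastoid cells per well, incubate 5 hr at 37 C, add compound for 24 hr at 37 C, add CellTiter-Glo, hold 30 min at room temperature, read luminescence. AC50 derived by Hill modelling.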

[45] = Cell Viability - LYMP2-025 (AID 976)
Summary of the method: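 Acute cytotoxicity is scored as a concentration-dependent fall in intracellular ATP, measured by luciferase luminescence, in human lymphoblastoid LYMP2-025 cells exposed to compound for 24 hours at 37 C. AC50 values come from standard Hill fits.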

Cc1ccccc1O
inactive: Potency [1] > 92 µM | Potency [2] > 92 µM | Potency [3] > 92 µM | Potency [4] > 92 µM | Potency [5] > 92 µM | outcome [6] | activity change, negative = cytotoxicity [7] 4.57% | activity change, negative = cytotoxicity [8] 8.87% | outcome [9] | outcome [10] | outcome [11] | outcome [12] | outcome [13] | outcome [14] | outcome [15] | outcome [16] | outcome [17] | outcome [18] | outcome [19] | outcome [20] | outcome [21] | outcome [22] | outcome [23] | outcome [24] | outcome [25] | outcome [26] | Potency [27] | outcome [28] | outcome [29] | outcome [30] | Potency [31] | outcome [32] | outcome [33] | Potency [34] | outcome [35] | outcome [36] | outcome [37] | outcome [38] | outcome [39] | outcome [40] | outcome [41] | outcome [42] | outcome [43] | outcome [44] | outcome [45]
